Records with an inconclusive call do not appear. Activity calls are given as the source filed them. How the source made its calls: active means hit-call score of the fitted dose curve at least 0.9, where 1 is the maximum; inconclusive means response in the unintended direction; inactive means score below 0.9.
The compounds below were run against Estrogen receptor (Homo sapiens) (UniProt P03372) (assay: OT_ERa_GFPERaERE_0120: Odyssey Thera (OT) 2-hour HeLa Transcription Induction Assay for Estrogen Receptor (AID 2283382)).
Estrogen receptor (Homo sapiens), sequence (P03372 whole entry, looked up): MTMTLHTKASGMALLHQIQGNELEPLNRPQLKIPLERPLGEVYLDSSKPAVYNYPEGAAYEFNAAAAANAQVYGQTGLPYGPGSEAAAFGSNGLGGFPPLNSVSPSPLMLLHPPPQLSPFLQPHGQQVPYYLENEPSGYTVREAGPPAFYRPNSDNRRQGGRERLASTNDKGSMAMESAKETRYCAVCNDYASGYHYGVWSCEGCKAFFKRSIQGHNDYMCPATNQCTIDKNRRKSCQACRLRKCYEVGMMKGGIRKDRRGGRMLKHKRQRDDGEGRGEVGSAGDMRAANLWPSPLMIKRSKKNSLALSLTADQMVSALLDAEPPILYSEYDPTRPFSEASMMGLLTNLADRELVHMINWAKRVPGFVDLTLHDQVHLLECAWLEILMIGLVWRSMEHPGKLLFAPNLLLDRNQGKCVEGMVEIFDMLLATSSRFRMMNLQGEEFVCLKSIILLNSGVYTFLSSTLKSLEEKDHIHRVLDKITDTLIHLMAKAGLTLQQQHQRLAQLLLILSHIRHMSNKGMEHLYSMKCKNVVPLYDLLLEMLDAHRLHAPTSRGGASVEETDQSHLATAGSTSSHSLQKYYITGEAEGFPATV
Method in brief: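 Fluorescence microscopy read-out: inducible fluorescent protein reporter in HeLa cells, imaged 2 h post-dose. Signal increase over DMSO negative control fitted as single primary endpoint via high content image analysis.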
For Nc1c(Cl)cc([N+](=O)[O-])cc1Cl, the outcome was “inactive”. CNC(=O)ON=C(SC)C(=O)N(C)C was tested, and the outcome was “inactive”. With Cc1cc(C2CC2)nc(Nc2ccccc2)n1 the outcome was “inactive”. For CSc1nc(NC(C)C)nc(NC(C)C)n1, the outcome was “inactive”. For CC[C@H](C)[C@H]1O[C@]2(C=C[C@@H]1C)C[C@@H]1C[C@@H](C/C=C(\C)[C@@H](O[C@H]3C[C@H](OC)[C@@H](O[C@H]4C[C@H](OC)[C@@H](NC)[C@H](C)O4)[C@H](C)O3)[C@@H](C)/C=C/C=C3\CO[C@@H]4[C@H](O)C(C)=C[C@@H](C(=O)O1)[C@]34O)O2, the outcome was “inactive”. O=[N+]([O-])c1cc(C(F)(F)F)c(Cl)c([N+](=O)[O-])c1Nc1ncc(C(F)(F)F)cc1Cl was tested, and the AC50 was 77.7 µM (active). With CCCCOC(=O)[C@@H](C)Oc1ccc(Oc2ccc(C#N)cc2F)cc1 the outcome was “inactive”.

What follows are compounds tested against Bile acid receptor (Homo sapiens) (UniProt Q96RI1) (assay: OT_FXR_FXRSRC1_0480: Odyssey Thera (OT) 8-hour HEK293T Protein-Complementation Assay for Farnesoid X receptor/SRC-1 Co-activator (AID 2283383)).
Bile acid receptor (Homo sapiens), sequence (Q96RI1 whole entry, looked up, the tested form may be a part): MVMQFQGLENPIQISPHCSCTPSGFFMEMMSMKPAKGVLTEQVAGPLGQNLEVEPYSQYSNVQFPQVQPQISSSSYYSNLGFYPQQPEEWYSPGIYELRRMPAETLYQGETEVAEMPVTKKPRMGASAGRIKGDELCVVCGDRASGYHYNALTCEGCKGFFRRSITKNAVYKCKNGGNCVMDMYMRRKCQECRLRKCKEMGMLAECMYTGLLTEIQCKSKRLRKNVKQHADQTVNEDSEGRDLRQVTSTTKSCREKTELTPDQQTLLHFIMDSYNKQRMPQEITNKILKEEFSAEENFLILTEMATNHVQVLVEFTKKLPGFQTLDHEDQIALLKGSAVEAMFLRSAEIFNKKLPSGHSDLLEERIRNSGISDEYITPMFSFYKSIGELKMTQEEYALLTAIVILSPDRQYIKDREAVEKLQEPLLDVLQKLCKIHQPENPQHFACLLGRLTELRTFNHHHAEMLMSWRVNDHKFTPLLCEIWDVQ
Method in brief: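 Fluorescence intensity read-out, 8 h post-dose, HEK293T protein-fragment complementation; FXR bait and SRC-1 prey each linked to reporter fragments. Activity scored as signal increase over DMSO negative control.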
Nc1c(Cl)cc([N+](=O)[O-])cc1Cl was tested, and the outcome was “inactive”. With Cc1cc(C2CC2)nc(Nc2ccccc2)n1 the AC50 was 20.4 µM (active). In the case of CC(COc1ccc(Oc2ccccc2)cc1)Oc1ccccn1 (configuration not stated), the AC50 is reported as 43 µM (active). C#CCC1=C(C)C(OC(=O)C2C(C=C(C)C)C2(C)C)CC1=O (configuration not stated) was tested, and the AC50 was 33 µM (active). In the case of CCOP(=O)(NC(C)C)Oc1ccc(SC)c(C)c1 (configuration not stated), the AC50 is reported as 50 µM (active). With CSc1nnc(C(C)(C)C)c(=O)n1N the outcome was “inactive”. For COc1ccc(C(=CC(=O)N2CCOCC2)c2ccc(Cl)cc2)cc1OC, the AC50 was 31.5 µM (active). For CCCCOC(=O)c1ccccc1C(=O)O, the outcome was “inactive”. For C=C(C)[C@H]1Cc2c(ccc3c2O[C@@H]2COc4cc(OC)c(OC)cc4[C@@H]2C3=O)O1, the AC50 was 12.7 µM (active). With CC1(C(=O)Nc2ccc(O)c(Cl)c2Cl)CCCCC1 the outcome was “inactive”. In the case of CC(Oc1cccc(Cl)c1)C(=O)O (configuration not stated), the outcome is reported as “inactive”. C[Si](Cn1cncn1)(c1ccc(F)cc1)c1ccc(F)cc1 was tested, and the AC50 was 13 µM (active). With CC(C)N(C(=O)SCC(Cl)=C(Cl)Cl)C(C)C the AC50 was 21.9 µM (active). For CCCSP(=O)(OCC)SCCC, the outcome was “inactive”. With FC(F)C(F)(F)OCC(Cn1cncn1)c1ccc(Cl)cc1Cl (configuration not stated) the outcome was “inactive”.

From PubChem BioAssay (EPA / NIEHS)
